PubChem BioAssay AID1159580 (chemical genetic matrix, 2015)
Several values for one entry are separate records, joined by “and”; a condition that tells them apart may be missing. Identical values can stand only once. Screen size: about 5,500 compounds; about 2,000 (36%) were called active. Not shown: some 18% with an inconclusive outcome. No stated cut-off is given here; in the data, active means normalized growth mostly below about 0.91 (no sharp cut-off); inconclusive means no clear call, values can overlap the other calls; inactive means mostly above about 0.92. The list shows a part of the results.

Assay: chemical genetic growth profiling, strain panel (AID 1159580);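 further: tested at 20 µM; growth read once vehicle control cultures reached saturation at 30 °C; 1 = growth at the plate median or of vehicle wells; lower values mean less growth of the strain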
Details: S. cerevisiae deletion strains, growth OD

Measured: normalized growth

CC[C@H](C)C(=O)O[C@H]1C[C@@H](C)C=C2C=C[C@H](C)[C@H](CC[C@@H]3C[C@@H](O)CC(=O)O3)[C@H]21
inactive: locus YAL013W, strain DEP1, hits give low values 0.982 | locus YAL026C, strain drs2, hits give low values 0.994 | locus YAL030W, strain snc1, hits give low values 1.01 | locus YBL061C, strain skt5, hits give low values 1 | locus YBR009C, strain hhf1, hits give low values 1.02 | locus YBR021W, strain FUR4, hits give low values 1.04 | locus YBR023C, strain chs3, hits give low values 1.01 | locus YBR171W, strain sec66, hits give low values 1 | locus YBR229C, strain ROT2, hits give low values 0.944 | locus YBR231C, strain swc5, hits give low values 0.915 | locus YBR279W, strain paf1, hits give low values 1.01 | locus YCL011C, strain gbp2, hits give low values 1.01 | locus YCL016C, strain dcc1, hits give low values 0.999 | locus YCL029C, strain bik1, hits give low values 0.991 | locus YCL061C, strain MRC1, hits give low values 0.997 | locus YCL069W, strain vba3, hits give low values 1.01 | locus YCR088W, strain abp1, hits give low values 0.998 | locus YDL005C, strain med2, hits give low values 0.982 | locus YDL035C, strain GPR1, hits give low values 0.961 | locus YDL040C, strain nat1, hits give low values 1.01 | locus YDL074C, strain BRE1, hits give low values 1 | locus YDL101C, strain DUN1, hits give low values 0.977 | locus YDL134C, strain PPH21, hits give low values 0.971 | locus YDL185W, strain tfp1, hits give low values 0.977 | locus YDL192W, strain arf1, hits give low values 0.983 | locus YDR001C, strain nth1, hits give low values 1 | locus YDR069C, strain doa4, hits give low values 1.01 | locus YDR101C, strain arx1, hits give low values 1.02 | locus YDR150W, strain NUM1, hits give low values 0.967 | locus YDR159W, strain sac3, hits give low values 1.02 | locus YDR162C, strain NBP2, hits give low values 0.951 | locus YDR195W, strain ref2 1.06 | locus YDR297W, strain sur2, hits give low values 0.997 | locus YDR318W, strain mcm21, hits give low values 0.996 | locus YDR334W, strain swr1, hits give low values 0.954 | locus YDR335W, strain msn5, hits give low values 1 | locus YDR388W, hits give low values 0.996 | locus YDR392W, strain spt3, hits give low values 0.983 | locus YDR502C, strain sam2, hits give low values 0.969 | locus YEL003W, strain gim4, hits give low values 1 | locus YEL037C, strain rad23, hits give low values 1 | locus YEL061C, strain CIN8 (second series), hits give low values 1 | locus YEL061C, strain CIN8, hits give low values 0.979 | locus YER015W, strain faa2, hits give low values 1.01 | locus YER016W, strain bim1, hits give low values 1 | locus YER110C, hits give low values 0.974 | locus YER111C, strain swi4, hits give low values 1.01 | locus YER155C, strain BEM2 (second series), hits give low values 1.01 | locus YER155C, strain BEM2, hits give low values 0.986 | locus YER167W, strain BCK2, hits give low values 0.942 | locus YFR010W, strain ubp6, hits give low values 1.02 | locus YGL078C, strain dbp3, hits give low values 0.984 | locus YGL086W, strain mad1, hits give low values 0.968 | locus YGL167C, strain pmr1, hits give low values 0.998 | locus YGL173C, strain kem1, hits give low values 1.01 | locus YGL227W, strain vid30, hits give low values 0.996 | locus YGL240W, strain doc1, hits give low values 1.04 | locus YGL248W, strain PDE1, hits give low values 0.974 | locus YGL253W, strain hxk2, hits give low values 0.996 | locus YGR078C, strain PAC10, hits give low values 0.996 | locus YGR135W, strain pre9, hits give low values 0.942 | locus YGR229C, strain SMI1, hits give low values 0.95 | locus YGR252W, strain gcn5, hits give low values 0.878 | locus YHR013C, strain ard1, hits give low values 1.04 | locus YHR027C, strain rpn1, hits give low values 1.01 | locus YHR030C, strain SLT2, hits give low values 0.985 and 0.963 | locus YHR079C, strain IRE1 (second series), hits give low values 0.995 | locus YHR079C, strain IRE1, hits give low values 0.992 | locus YHR094C, strain hxt1, hits give low values 0.989 | locus YHR129C, strain ARP1, hits give low values 0.996 | locus YHR142W, strain chs7, hits give low values 1 | locus YHR200W, strain rpn10, hits give low values 0.994 | locus YIL066C, strain RNR3, hits give low values 0.965 | locus YIL073C, strain SPO22, hits give low values 0.823 | locus YIL125W, strain kgd1, hits give low values 0.974 | locus YIR030C, strain dcg1, hits give low values 0.976 | locus YJL092W, strain hpr5, hits give low values 1 | locus YJL095W, strain BCK1 (second series), hits give low values 1.01 | locus YJL095W, strain BCK1, hits give low values 0.988 and 0.96 | locus YJL115W, strain asf1, hits give low values 1.01 | locus YJL129C, strain trk1, hits give low values 0.997 | locus YJL134W, strain LCB3, hits give low values 0.979 | locus YJL154C, strain vps35, hits give low values 1.01 | locus YJL164C, strain tpk1, hits give low values 1 | locus YJL166W, strain qcr8, hits give low values 1.01 | locus YJL168C, strain set2, hits give low values 0.996 | locus YJL187C, strain SWE1 (second series), hits give low values 0.989 | locus YJL187C, strain SWE1, hits give low values 1 | locus YJR043C, strain POL32, hits give low values 1.04 | locus YJR066W, strain TOR1, hits give low values 0.915
active: locus YAL021C, strain ccr4, hits give low values 0.82 | locus YDR137W, strain rgp1, hits give low values 1.28 [resistant]
